SW480 rereplic: inducers of DNA re-replication in SW480 colon cancer cells. AID 624297. 340,000 tested, 1.8% active. SW480 DNA re-replication, Hoechst DNA content imaging, 48 h. Potency, µM (doses to about 46.1 µM), without a hit: top-dose re-replication activation, hits mostly activators; note: % of control where 0% means no effect; nearly all actives have a fitted effect of over 55% in size
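Image-based read-out: total Hoechst fluorescence of nuclei (405 nm excitation, 500-530 nm emission), with hits raising the fraction of high-intensity nuclei. SW480 colon cells incubated 48 hr with compounds at 37 C.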
KB-3-1 cytotox: kills parental KB-3-1 adenocarcinoma cells; KB-3-1 viability, CellTiter-Glo ATP luminescence, 72 h; Potency, µM (series often up to 46.1 µM), actives largely listed as cytotoxic; 400,000 tested, 1.4% active; note: % is set by controls: 0 for no effect and ±100 for the full control effect; nearly all actives have a fitted effect of over 60% in size
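Cells are dispensed, compounds pinned in, plates held at 37 °C for 72 h, then CellTiter-Glo is added and luminescence read after 10 minutes. Cell line: parental KB-3-1 in phenol-red-free DMEM, 10% FBS.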
Gal4-VP16 FLuc: Gal4-VP16 reporter inhibition counter-screen | Drosophila S2 Gal4-VP16 UAS-luciferase, luminescence, 20 h | Potency, µM (highest dose often 53.6 µM), for inactives: at the highest dose activity, negative = inhibition, usual class: inhibitors | 310,000 tested, 3.5% active;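 note: Gal4-VP16 expression switched on by copper sulfate through the metallothionein promoter; % is set by controls: 0 for no effect and ±100 for the full control effect; nearly all actives have a fitted effect of over 50% in size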
KB-V1 cytotox: kills drug-selected multidrug resistant KB-V1 cells; KB-V1 MDR cells viability, CellTiter-Glo, 72 h; Potency, µM (highest dose often 46.1 µM), most hits filed as cytotoxic; 400,000 tested, 3.4% active; note: % is set by controls: 0 for no effect and ±100 for the full control effect; nearly all actives have a fitted effect of over 60% in size
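Cells of the MDR subline KB-V1 are plated, dosed with compound at multiple concentrations, and incubated 72 h at 37 degrees C; CellTiter-Glo is then added and luminescence read after 10 min.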
MCF10A rereplic: induces DNA re-replication in MCF 10a normal breast cells. MCF 10A DNA re-replication, Hoechst nuclear intensity, 48 h. 350,000 tested, 2.9% active. Potency, µM (top dose mostly 46.1 µM), for the others: at the highest dose activity, positive = re-replication, most hits filed as activators; note: % of control where 0% means no effect; nearly all actives have a fitted effect of over 50% in size
RORgamma inh: blocks mouse ROR gamma transcriptional activity. AID 2551. P51450. Drosophila S2 Gal4-RORgamma UAS-luciferase reporter, 20 h. Potency, µM (doses to about 53.6 µM), for inactives: at the highest dose activity change, negative = inhibition, hits mostly inhibitors. 310,000 tested, 5.4% active; note: % is set by controls: 0 for no effect and ±100 for the full control effect; nearly all actives have a fitted effect of over 60% in size
Target sequence (P51450 whole entry, looked up, the tested form may be a part): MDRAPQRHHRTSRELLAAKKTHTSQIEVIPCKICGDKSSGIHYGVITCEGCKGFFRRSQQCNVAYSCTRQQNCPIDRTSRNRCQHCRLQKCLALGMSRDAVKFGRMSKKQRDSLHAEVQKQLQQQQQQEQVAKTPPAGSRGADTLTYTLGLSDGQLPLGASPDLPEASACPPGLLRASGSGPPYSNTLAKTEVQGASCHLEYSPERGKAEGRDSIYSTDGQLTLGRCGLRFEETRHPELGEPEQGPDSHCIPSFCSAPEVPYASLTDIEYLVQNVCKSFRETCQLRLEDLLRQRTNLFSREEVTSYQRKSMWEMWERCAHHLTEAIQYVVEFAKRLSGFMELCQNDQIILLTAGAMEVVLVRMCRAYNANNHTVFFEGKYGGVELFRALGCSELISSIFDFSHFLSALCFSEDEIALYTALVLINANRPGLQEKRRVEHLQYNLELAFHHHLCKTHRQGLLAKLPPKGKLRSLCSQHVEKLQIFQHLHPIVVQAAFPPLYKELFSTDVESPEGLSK
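A Gal4/UAS one-hybrid system in insect cells: metallothionein-promoter Gal4–ROR gamma fusion plus Photinus luciferase reporter. Copper sulfate 700 uM final, 20 hr ambient incubation, luminescent detection after 10 min with reagent.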
Starred values were filed as active, the others as inactive. Sampled rows, rich in hits. Any-hit rate of the full collection: about 10%. Calls come from the whole dose curve; as a rule, active = well fitted curve in the direction sought with a large enough effect; inconclusive = small, poorly fitted or top-dose-only effect, or another doubt; inactive = no such curve, though single readings can be large; an effect the other way counts as inactive or inconclusive. Potency is the fitted concentration of half-maximal effect.

Screening CCOC(=O)C1=C(NC(=S)NC(=O)c2ccccc2)c2ccccc2CC1(C)CC (stereo not drawn) returned SW480 rereplic 10%, KB-3-1 cytotox 16µM*, Gal4-VP16 FLuc 7.1µM*, KB-V1 cytotox inconclusive, MCF10A rereplic 13µM* and RORgamma inh 6.3µM*.
C#CCCCCCCCCCCCc1ccco1 was read as Gal4-VP16 FLuc -3% and RORgamma inh -3%.
`NC(Cc1ccc(C(F)(F)F)cc1)c1csc(Nc2ccc(C(=O)NCc3ccco3)cn2)n1` (stereo not drawn) gave KB-3-1 cytotox inconclusive and KB-V1 cytotox inactive.
`CCOC(=O)C1(C)CCN1C(=O)c1ccc(F)c(Cl)c1` (stereo not drawn) gave KB-3-1 cytotox inactive and KB-V1 cytotox inactive.
Screening CCOC(=O)C1=C(C)N(C)C(=O)NC1c1cccc([N+](=O)[O-])c1 (stereo not drawn) returned SW480 rereplic -8%, KB-3-1 cytotox inactive, KB-V1 cytotox inactive and MCF10A rereplic inconclusive.
For CCn1c(COc2ccc(=O)n(-c3ccccc3)n2)nnc1SCc1cccc(OC)c1 the results were SW480 rereplic -8%, KB-3-1 cytotox inactive, Gal4-VP16 FLuc -4%, KB-V1 cytotox 16µM*, MCF10A rereplic 0% and RORgamma inh -6%.
Screening COc1cccc(/C=N/NC(=O)CSCC(=O)Nc2ccccc2)c1O returned SW480 rereplic inconclusive, KB-3-1 cytotox inconclusive, Gal4-VP16 FLuc 1.6µM*, KB-V1 cytotox inactive, MCF10A rereplic 11% and RORgamma inh 0.5µM*.
Screening Cc1ccc(S(=O)(=O)N2CCN(c3nc(-c4cccs4)nc4ccccc34)CC2)cc1 returned KB-3-1 cytotox inactive and KB-V1 cytotox inactive.
`COc1ccc(OC)c(/C=C/c2c([N+](=O)[O-])c(=O)n(C)c(=O)n2C)c1` gave SW480 rereplic 17%, KB-3-1 cytotox 21µM*, Gal4-VP16 FLuc 25%, KB-V1 cytotox inactive, MCF10A rereplic -7% and RORgamma inh -20%.
For CC(=O)NC(C)c1ccc(Cl)c(Cl)c1 (stereo not drawn) the results were SW480 rereplic 4%, KB-3-1 cytotox inactive, Gal4-VP16 FLuc 4%, KB-V1 cytotox inactive, MCF10A rereplic inconclusive and RORgamma inh 25%.
Screening Cc1cc(C)cc(NC(=O)C2CCN(S(=O)(=O)c3cccc(-c4noc(C)n4)c3)CC2)c1 returned KB-3-1 cytotox inactive and KB-V1 cytotox inactive.
For CCOc1ccc(NC(=O)CN(C)C(=O)c2ccccc2OCCOc2ccccc2)cc1OCC the results were SW480 rereplic 0%, KB-3-1 cytotox inactive, KB-V1 cytotox 2.3µM* and MCF10A rereplic 10%.
Screening Cc1ccc(C2Nc3ccccc3-c3nc4ccccc4n32)o1 (stereo not drawn) returned SW480 rereplic inconclusive, KB-3-1 cytotox inactive, Gal4-VP16 FLuc -8%, KB-V1 cytotox inconclusive, MCF10A rereplic inconclusive and RORgamma inh inconclusive.
O=C(Nc1nccs1)c1sc2cc(Cl)ccc2c1Cl was read as SW480 rereplic -1%, KB-3-1 cytotox inconclusive, Gal4-VP16 FLuc 2.8µM*, KB-V1 cytotox inconclusive, MCF10A rereplic -4% and RORgamma inh 0.5µM*.
For O=C(CNC(=O)c1cccnc1)c1ccc(F)cc1 the results were KB-3-1 cytotox inactive and KB-V1 cytotox inactive.
Screening O=C(NC1CCCCC1)C1c2ccccc2OCC(=O)N1CCc1c[nH]c2ccccc12 (stereo not drawn) returned KB-3-1 cytotox inactive and KB-V1 cytotox inactive.
`CC(=NNC(=O)c1cc(C)oc1C)c1ccc(Br)s1` gave SW480 rereplic 0%, KB-3-1 cytotox inactive, KB-V1 cytotox inactive and MCF10A rereplic -6%.

Compound activity deposited in PubChem BioAssay by National Center for Advancing Translational Sciences (NCATS).
